The source of these data is PubChem BioAssay AID652175 (National Center for Advancing Translational Sciences (NCATS), 2013).

Values joined by “and” are separate entries in the source; they are usually repeats but may differ in a detail not shown here. Equal entries are not always repeated. Results filed as inconclusive are left out. Active and inactive are the calls of the source. Calls follow the shape of the dose curve; as a rule, active = well fitted inhibition curve with a large enough effect; inconclusive = small, poorly fitted or top-dose-only effect; inactive = no such curve, though single readings can be large or run the other way.

A short description of the experiment: qHTS Assay for Lipid Storage Modulators: S3 Assay against Probe and Analogs. The conditions noted are these: Drosophila S3 cells, BODIPY lipid droplet fluorescence, 18-24 h, oleic acid added to induce droplets; series mostly up to 46.1 µM; activity, negative = lipid storage inhibition: at the top concentration. The text has this:
Storing lipids as a reservoir for energy or the anabolism of elementary metabolites is a common feature of probably all cells and is conserved from bacteria to humans. The universal cellular lipid storage organelle is the so-called lipid storage droplet (LD). Although ubiquitous, LDs share a simple structure composed of a hydrophobic core that harbors the storage lipids, which is shielded by a droplet-specific phospholipid monolayer to which proteins are attached. The current model of LD biogenesis involves an incorporation of the lipid core into the membrane leaflets of the endoplasmic reticulum (ER) followed by a subsequent budding-like maturation of a LD, which ultimately pinches off. Once released, LD volume can increase by localized lipogenesis or fusion of existing droplets. Storage lipids are re-mobilized enzymatically by lipase activity. Lipase regulation in the adipocyte is heavily studied and involves multiple components including catecholamine signaling, the LD-associated proteins Perilipin and comparative gene identification-58 (CGI-58) and at least two lipases named hormone sensitive lipase (HSL) and adipocyte triglyceride lipase (ATGL). LD regulation outside of the adipocyte is poorly understood and only few components are known. However, there is an urgent need to learn more about ectopic fat depots as mislocalized storage of lipids, for example in the liver or muscle, is an eminent health problem associated with insulin resistance or the metabolic syndrome. We developed a laser-scanning cytometer assay to enable 1,536-well screening and combined the results of the small molecules screen with an RNAi database based on lipid storage. In this assay we tested analogs of the probe against the original qHTS assay, which involved drosophila melanogaster cells (S3), to see if these small molecules could disrupt lipid storage. NIH Molecular Libraries Probe Production Centers Network [MLPCN] NIH Chemical Genomics Center [NCGC] MLPCN Grant: MH085686 Assay Submitter (PI): Mathias Beller, Max-Planck-Institut fur Biophysikalische Chemie
qHTS was performed with embryonic Drosophila S3 cells (Bloomington Drosophila Genomics Resource Center [DGRC]). We dispensed 4 uL of cells at 1.25 x 10^6 cells/mL into LoBase Aurora COC 1,536-well plates (black walled, clear bottom) with a bottle-valve solenoid-based dispenser (Aurora) to obtain 5,000 cells/well. Triacsin C (Sigma-Aldrich T-4540), an inhibitor of long-chain fatty acyl CoA synthetase that blocks synthesis of triglycerides, was used as a positive control for lipid under-storage. A total of 23 nL of compounds dissolved in DMSO at different concentrations were transferred to the assay plates using a Kalypsys pin tool equipped with a 1,536-pin array containing 10-nL slotted pins (FP1S10, 0.457-mm diameter, 50.8 mm long; V&P Scientific). The final DMSO concentration was 0.46%. One microliter of oleic acid at 400 uM (Calbiochem, #4954) was added to induce lipid droplet formation in the cells, and the plates were lidded with stainless steel rubber gasket lined lids containing pinholes. After 18-24 h incubation at 25 0C and 95% humidity, 4 uL of the BODIPY lipid dye 493/503 (1:2000, Molecular Probes) and the Cell Tracker Red CMTPX dye (Life Technologies, # 34552) were added to the wells to stain lipid droplets and enumerate cell number, respectively. Fluorescence was detected by excitation of the fluorophores with a 488-nm laser on an Acumen Explorer (TTP Lab Tech). The total intensity in channel 1 (500-530 nm) reflected lipid droplet accumulation. Cells were detected using channel 3 (575-640 nm) with 5-um width and 100-um depth filters. The ratio of the total intensity in PMT channel 1 over total intensity of channel 3 was also calculated. Percent activity was computed relative to an internal control (100% inhibited lipid droplet deposition due to the presence of 20 uM Triacsin C), which was added to 32 wells/plate.
A general note: qHTS replaces the single test concentration by a dilution series.
On to `Cn1c(=O)n(-c2ccc(C(C)(C)C#N)cc2)c2c3cc(-c4cnc5ccccc5c4)ccc3ncc21`, for which the Potency was 1180 nM (active).
For the compound `CCOC(=O)C1CCN(C(=O)C(C)(C)NC(=O)Nc2ccc(Cl)cc2Cl)CC1`, the Potency was 1480 nM (active).
Regarding `CCOc1ccc(CCNC(=O)c2ccc(N3N=C(C)CC3=O)cc2)cc1OCC`, the “activity, negative = lipid storage inhibition” value is 80% (inactive).
On the same count and under the same terms, the figure for `CCOC(=O)C1CCN(C(=O)C(C)(C)NC(=O)Nc2ccc([N+](=O)[O-])cc2)CC1` is -60% (inactive).
Take `CCOc1ccc(CCNC(=O)CN(C)C)cc1OCC`: the “activity, negative = lipid storage inhibition” value was 73.3% (inactive).
On the same count and under the same terms, the value for `Cc1ccc(NC(=O)c2ccc(CN3CCN(C)CC3)cc2)cc1Nc1nc(-c2cccnc2)cs1` was 26.7% (inactive).
As to `CCOc1ccc(CCNC(=O)c2cccs2)cc1OCC`, the “activity, negative = lipid storage inhibition” value was -6.67% (inactive).
As to `CCOc1ccc(CCNC(=O)c2cc3c(s2)CCC3)cc1OCC`, the Potency was 332 nM (active).
For the compound `CCOc1ccc(CCNC(=O)c2cc3sccc3n2Cc2ccccc2)cc1OCC`, the Potency was 4.2 nM (active).
In the case of `O=C(NC1CCCc2c1cnn2-c1ccc(O)cc1)c1ccccn1` (stereo not given), the Potency was 1.2 nM (active).
For the compound `O=C(NCCc1ccc2c(c1)OCO2)c1cc2sccc2[nH]1`, the “activity, negative = lipid storage inhibition” value is 217% [at 38.8 µM] (inactive).
On to `CN(C)Cc1ccc(-c2nc3cccc4c3n2CCNC4=O)cc1`, for which the “activity, negative = lipid storage inhibition” value is 33.3% (inactive).
Take `CCOC(=O)C1CCN(C(=O)C2(NC(=O)Nc3ccccc3Cl)CCCCC2)CC1`: the Potency was 166 nM (active).
`CCOc1ccc(CCNC(=O)c2cc3sccc3n2CCN2CCN(C)CC2)cc1OCC`: the Potency is 332 nM (active).
For `CCOc1ccc(CCNC(=O)c2cc3sccc3[nH]2)cc1OCC`, the “activity, negative = lipid storage inhibition” value is 83.3% (inactive).
Same read-out and setting: the value for `CCOC(=O)C1CCN(C(=O)C(C)(C)NC(=O)Nc2ccc(CN3CCOCC3)cc2)CC1` was -33.3% (inactive).
Still for that read-out and setting: the value for `CCOc1ccc(CCNC(=O)C2(c3ccccc3)CC2)cc1OCC` was 177% (inactive).
For `CCOc1cc(F)c(CCNC(=O)c2cc3sccc3n2Cc2ccccc2)cc1OCC`, the Potency is 3.3 nM (active).
Turning to `CCOc1ccc(CCNC(=O)c2cc3sccc3n2Cc2ccncc2)cc1OCC`, the Potency was 132 nM (active).
For `COc1cccc(-n2ncc3c2CCCC3NC(=O)c2ccccn2)c1` (stereo not given), the Potency was 3.7 nM (active).
As for `COc1cc(Nc2ncc(F)c(Nc3ccc4c(n3)NC(=O)C(C)(C)O4)n2)cc(OC)c1OC`, the “activity, negative = lipid storage inhibition” value is -83.3% (inactive).
On to `CC(C)(C)OC(=O)NCCOCCOCCOCCn1ncc2c1CCCC2NC(=O)c1ccccn1` (stereo not given), for which the “activity, negative = lipid storage inhibition” value is -103% (inactive).
In the case of `O=C(NC1CCCc2c1cnn2-c1ccc(F)cc1F)c1ccccn1` (stereo not given), the Potency was 23.5 nM (active) and 4.7 nM (active).
`CCOc1ccc(CCNC(=O)c2cnon2)cc1OCC`: the “activity, negative = lipid storage inhibition” value is -10% (inactive).
On to `CC(C)(C)OC(=O)N1CCCCC1C(=O)NC1CCCc2c1cnn2-c1ccc(F)cc1F` (stereo not given), for which the “activity, negative = lipid storage inhibition” value is 26.7% (inactive).
As for `CCOc1ccc(CCNC(=O)c2cc3sccc3n2C(C)C)cc1OCC`, the Potency is 187 nM (active).
On to `CCOc1ccc(CCNC(=O)C2=C(C)OCCO2)cc1OCC`, for which the “activity, negative = lipid storage inhibition” value is 150% (inactive).
On the same count and under the same terms, the figure for `Cc1cn(-c2cc(NC(=O)c3ccc(C)c(Nc4nccc(-c5cccnc5)n4)c3)cc(C(F)(F)F)c2)cn1` is 110% (inactive); for `CCOC(=O)C1CCN(C(=O)C2(NC(=O)Nc3ccc(F)cc3F)CCCCC2)CC1` it is -100% (inactive).
Still for that read-out and setting: the value for `COc1cc(C)c(Sc2cnc(NC(=O)c3ccc(CNC(C)C(C)(C)C)cc3)s2)cc1C(=O)N1CCN(C(C)=O)CC1` (stereo not given) was 120% (inactive); that for `CCOC(=O)C1CCN(C(=O)C(C)(C)NC(=O)Nc2cccc(OC)c2)CC1` was -103% (inactive).
Take `CCOC(=O)C1CCN(C(=O)C(C)(C)NC(=O)Nc2cccc(C(=O)OC)c2)CC1`: the “activity, negative = lipid storage inhibition” value is -6.67% (inactive).
With `CCOC(=O)C1CCN(C(=O)C(C)(C)NC(=O)Nc2ccc3ccccc3c2)CC1`, the Potency was 4690 nM (active).
For the compound `O=C(Nc1cccc2nn(-c3ccc(F)cc3)cc12)c1ccccn1`, the “activity, negative = lipid storage inhibition” value is 193% (inactive).
Turning to `CCOc1ccc(CCNC(=O)c2ccc3ccccc3n2)cc1OCC`, the “activity, negative = lipid storage inhibition” value was 30% [at 38.8 µM] (inactive).
For `CCOc1ccc(CCNC(=O)c2cc3ccccc3n2Cc2cc(C)cc(C)n2)cc1OCC`, the Potency was 16.6 nM (active).
Turning to `O=C(O)CCc1ccc(NCc2cccc(Oc3ccccc3)c2)cc1`, the “activity, negative = lipid storage inhibition” value is 70% (inactive).
Regarding `O=C(NC1CCCc2c1cnn2-c1ccc(F)cc1F)c1ccsc1` (stereo not given), the Potency is 11.8 nM (active).
Turning to `O=C(NCCc1ccc2c(c1)OCO2)c1cc2sccc2n1Cc1ccccc1`, the “activity, negative = lipid storage inhibition” value is 3.33% (inactive).
Turning to `CCOC(=O)C1CCN(C(=O)C(C)(C)NC(=O)Nc2ccc3sccc3c2)CC1`, the “activity, negative = lipid storage inhibition” value is -63.3% (inactive).
